Results taken from the supplement of paper PMC11732987, “Enantioselective OTUD7B fragment discovery through chemoproteomics screening and high-throughput optimisation” (Communications Chemistry, 2025).

What was measured:
Assay in all cases: log2 ratio of Biotin-Ahx-Ub-VS probe labelling (fragment/DMSO); higher = less target engagement (more negative = stronger competition), active = hit call of the paper (q ≤ 0.05, log2 ratio ≤ -1)
Conditions in all cases: compound concentration: 200 uM; treatment time: 3 h
USP34 = USP34 (UniProt Q70CQ2)
Outline: (§1)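 Labelled DUBs were enriched with NeutrAvidin, digested with LysC and trypsin, and run by diaPASEF LC-MS/MS. The labelling used Biotin-Ahx-Ub-VS at 0.5 µM final for 1 h on HEK293T lysate (495 µg per sample) previously treated in triplicate with fragment at 200 µM or vehicle for 3 h. Values are average log2 fragment/vehicle ratios by unpaired t-test on global-median-normalised Spectronaut quantities of proteins with ≥2 unique peptides.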

USP36 = target: T1, USP36 (UniProt Q9P275)
T1 sequence (whole entry): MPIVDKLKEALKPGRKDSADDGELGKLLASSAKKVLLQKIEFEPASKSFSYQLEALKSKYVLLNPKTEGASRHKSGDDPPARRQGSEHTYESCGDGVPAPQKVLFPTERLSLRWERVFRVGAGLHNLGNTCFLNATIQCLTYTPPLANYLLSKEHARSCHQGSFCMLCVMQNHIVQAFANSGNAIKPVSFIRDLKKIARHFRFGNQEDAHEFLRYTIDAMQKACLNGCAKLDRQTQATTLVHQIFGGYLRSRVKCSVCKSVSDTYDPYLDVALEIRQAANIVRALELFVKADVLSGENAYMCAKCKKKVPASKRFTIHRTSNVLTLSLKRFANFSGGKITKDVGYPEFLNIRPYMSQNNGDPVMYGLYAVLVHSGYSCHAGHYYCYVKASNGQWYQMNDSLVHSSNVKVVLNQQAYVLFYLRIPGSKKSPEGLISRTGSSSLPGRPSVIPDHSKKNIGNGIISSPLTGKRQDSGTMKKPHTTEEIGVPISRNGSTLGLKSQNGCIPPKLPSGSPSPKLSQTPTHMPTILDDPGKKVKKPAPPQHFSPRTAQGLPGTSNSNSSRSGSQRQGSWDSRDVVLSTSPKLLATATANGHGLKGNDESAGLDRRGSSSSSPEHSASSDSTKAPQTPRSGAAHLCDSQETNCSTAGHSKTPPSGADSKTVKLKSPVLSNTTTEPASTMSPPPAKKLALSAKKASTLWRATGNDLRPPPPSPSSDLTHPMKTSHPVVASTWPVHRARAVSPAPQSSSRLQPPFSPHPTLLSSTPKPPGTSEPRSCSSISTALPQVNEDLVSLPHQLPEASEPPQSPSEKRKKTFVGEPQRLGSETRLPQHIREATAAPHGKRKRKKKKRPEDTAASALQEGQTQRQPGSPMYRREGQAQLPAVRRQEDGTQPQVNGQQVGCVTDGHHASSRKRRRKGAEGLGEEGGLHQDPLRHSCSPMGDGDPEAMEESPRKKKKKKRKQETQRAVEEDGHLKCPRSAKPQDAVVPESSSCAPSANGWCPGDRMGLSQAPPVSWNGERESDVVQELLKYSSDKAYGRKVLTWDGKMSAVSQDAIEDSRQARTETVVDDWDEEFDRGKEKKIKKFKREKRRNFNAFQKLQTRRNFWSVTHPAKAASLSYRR
Outline: as §1

USP38 = target: T2, USP38 (UniProt Q8NB14)
T2 sequence (whole entry): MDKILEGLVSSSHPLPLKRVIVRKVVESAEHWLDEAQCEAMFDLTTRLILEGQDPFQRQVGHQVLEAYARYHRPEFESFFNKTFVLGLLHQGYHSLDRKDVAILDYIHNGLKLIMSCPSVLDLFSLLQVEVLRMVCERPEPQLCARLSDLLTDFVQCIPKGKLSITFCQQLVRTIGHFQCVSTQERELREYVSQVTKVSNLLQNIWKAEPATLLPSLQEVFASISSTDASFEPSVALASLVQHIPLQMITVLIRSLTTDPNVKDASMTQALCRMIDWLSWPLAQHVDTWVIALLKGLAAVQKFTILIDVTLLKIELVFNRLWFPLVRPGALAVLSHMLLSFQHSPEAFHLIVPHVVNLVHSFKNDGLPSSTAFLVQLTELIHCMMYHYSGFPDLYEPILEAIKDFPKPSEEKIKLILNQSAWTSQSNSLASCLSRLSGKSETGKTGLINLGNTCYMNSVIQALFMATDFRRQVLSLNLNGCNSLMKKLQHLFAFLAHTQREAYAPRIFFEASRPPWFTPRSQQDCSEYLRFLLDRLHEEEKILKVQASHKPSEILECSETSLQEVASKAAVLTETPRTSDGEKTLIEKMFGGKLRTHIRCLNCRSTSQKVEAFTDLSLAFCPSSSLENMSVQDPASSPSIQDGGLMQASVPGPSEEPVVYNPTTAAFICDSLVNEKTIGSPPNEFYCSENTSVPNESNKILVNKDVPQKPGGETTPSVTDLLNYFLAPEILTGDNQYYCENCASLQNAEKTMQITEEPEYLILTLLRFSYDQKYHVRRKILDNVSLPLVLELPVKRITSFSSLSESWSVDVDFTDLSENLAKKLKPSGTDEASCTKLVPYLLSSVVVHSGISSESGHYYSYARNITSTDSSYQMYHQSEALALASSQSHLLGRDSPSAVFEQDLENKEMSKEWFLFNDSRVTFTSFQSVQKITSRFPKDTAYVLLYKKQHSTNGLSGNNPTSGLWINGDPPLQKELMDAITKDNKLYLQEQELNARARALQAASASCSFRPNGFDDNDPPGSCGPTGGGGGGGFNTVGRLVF
Outline: as §1

USP39 = target: T3, USP39 (UniProt Q53GS9)
T3 sequence (whole entry): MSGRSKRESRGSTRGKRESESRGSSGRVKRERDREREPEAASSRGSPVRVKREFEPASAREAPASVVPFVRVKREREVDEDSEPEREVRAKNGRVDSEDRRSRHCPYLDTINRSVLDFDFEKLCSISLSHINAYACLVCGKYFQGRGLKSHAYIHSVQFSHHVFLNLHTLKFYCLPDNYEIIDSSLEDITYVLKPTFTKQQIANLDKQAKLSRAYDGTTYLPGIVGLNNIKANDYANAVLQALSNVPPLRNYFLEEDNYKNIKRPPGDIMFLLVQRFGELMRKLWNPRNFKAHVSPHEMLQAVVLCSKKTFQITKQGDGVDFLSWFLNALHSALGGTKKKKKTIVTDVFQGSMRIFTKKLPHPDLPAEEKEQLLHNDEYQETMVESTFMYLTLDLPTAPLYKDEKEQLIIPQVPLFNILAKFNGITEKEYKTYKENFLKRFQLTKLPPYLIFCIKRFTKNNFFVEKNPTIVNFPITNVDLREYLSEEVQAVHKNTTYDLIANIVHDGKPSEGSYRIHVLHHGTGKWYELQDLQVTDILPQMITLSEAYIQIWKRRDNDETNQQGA
Outline: as §1

USP4 = target: T4, USP4 (UniProt Q13107)
T4 sequence (whole entry): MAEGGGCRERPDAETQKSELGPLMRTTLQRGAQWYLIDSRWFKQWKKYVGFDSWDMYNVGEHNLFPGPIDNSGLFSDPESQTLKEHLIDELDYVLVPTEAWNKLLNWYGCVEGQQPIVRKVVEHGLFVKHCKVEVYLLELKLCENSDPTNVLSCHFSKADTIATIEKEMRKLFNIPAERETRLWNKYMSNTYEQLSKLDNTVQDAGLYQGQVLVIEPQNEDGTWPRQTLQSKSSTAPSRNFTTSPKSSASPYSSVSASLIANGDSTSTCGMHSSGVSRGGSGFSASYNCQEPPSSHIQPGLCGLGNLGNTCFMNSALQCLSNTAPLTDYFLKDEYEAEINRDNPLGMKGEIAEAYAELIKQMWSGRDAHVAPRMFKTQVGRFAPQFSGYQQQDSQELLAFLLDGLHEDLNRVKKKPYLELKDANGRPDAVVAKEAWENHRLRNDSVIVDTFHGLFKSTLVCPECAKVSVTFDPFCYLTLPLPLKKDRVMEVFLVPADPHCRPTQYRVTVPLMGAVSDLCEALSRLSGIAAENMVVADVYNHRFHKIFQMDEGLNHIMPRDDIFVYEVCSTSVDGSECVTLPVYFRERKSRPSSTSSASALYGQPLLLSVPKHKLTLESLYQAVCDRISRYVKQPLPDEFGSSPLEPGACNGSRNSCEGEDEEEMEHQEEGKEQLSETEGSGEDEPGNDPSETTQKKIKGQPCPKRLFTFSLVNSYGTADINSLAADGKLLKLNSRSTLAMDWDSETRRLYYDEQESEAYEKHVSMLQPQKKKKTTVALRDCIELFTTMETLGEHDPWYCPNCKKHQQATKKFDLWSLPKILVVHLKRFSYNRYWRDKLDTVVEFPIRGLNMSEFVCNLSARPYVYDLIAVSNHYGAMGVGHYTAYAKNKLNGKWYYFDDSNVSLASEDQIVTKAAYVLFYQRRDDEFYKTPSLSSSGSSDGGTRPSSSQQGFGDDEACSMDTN
Outline: as §1

Measured: log2 ratio of Biotin-Ahx-Ub-VS probe labelling

Sequence of USP34 (Q70CQ2 whole entry, the tested form may be a part): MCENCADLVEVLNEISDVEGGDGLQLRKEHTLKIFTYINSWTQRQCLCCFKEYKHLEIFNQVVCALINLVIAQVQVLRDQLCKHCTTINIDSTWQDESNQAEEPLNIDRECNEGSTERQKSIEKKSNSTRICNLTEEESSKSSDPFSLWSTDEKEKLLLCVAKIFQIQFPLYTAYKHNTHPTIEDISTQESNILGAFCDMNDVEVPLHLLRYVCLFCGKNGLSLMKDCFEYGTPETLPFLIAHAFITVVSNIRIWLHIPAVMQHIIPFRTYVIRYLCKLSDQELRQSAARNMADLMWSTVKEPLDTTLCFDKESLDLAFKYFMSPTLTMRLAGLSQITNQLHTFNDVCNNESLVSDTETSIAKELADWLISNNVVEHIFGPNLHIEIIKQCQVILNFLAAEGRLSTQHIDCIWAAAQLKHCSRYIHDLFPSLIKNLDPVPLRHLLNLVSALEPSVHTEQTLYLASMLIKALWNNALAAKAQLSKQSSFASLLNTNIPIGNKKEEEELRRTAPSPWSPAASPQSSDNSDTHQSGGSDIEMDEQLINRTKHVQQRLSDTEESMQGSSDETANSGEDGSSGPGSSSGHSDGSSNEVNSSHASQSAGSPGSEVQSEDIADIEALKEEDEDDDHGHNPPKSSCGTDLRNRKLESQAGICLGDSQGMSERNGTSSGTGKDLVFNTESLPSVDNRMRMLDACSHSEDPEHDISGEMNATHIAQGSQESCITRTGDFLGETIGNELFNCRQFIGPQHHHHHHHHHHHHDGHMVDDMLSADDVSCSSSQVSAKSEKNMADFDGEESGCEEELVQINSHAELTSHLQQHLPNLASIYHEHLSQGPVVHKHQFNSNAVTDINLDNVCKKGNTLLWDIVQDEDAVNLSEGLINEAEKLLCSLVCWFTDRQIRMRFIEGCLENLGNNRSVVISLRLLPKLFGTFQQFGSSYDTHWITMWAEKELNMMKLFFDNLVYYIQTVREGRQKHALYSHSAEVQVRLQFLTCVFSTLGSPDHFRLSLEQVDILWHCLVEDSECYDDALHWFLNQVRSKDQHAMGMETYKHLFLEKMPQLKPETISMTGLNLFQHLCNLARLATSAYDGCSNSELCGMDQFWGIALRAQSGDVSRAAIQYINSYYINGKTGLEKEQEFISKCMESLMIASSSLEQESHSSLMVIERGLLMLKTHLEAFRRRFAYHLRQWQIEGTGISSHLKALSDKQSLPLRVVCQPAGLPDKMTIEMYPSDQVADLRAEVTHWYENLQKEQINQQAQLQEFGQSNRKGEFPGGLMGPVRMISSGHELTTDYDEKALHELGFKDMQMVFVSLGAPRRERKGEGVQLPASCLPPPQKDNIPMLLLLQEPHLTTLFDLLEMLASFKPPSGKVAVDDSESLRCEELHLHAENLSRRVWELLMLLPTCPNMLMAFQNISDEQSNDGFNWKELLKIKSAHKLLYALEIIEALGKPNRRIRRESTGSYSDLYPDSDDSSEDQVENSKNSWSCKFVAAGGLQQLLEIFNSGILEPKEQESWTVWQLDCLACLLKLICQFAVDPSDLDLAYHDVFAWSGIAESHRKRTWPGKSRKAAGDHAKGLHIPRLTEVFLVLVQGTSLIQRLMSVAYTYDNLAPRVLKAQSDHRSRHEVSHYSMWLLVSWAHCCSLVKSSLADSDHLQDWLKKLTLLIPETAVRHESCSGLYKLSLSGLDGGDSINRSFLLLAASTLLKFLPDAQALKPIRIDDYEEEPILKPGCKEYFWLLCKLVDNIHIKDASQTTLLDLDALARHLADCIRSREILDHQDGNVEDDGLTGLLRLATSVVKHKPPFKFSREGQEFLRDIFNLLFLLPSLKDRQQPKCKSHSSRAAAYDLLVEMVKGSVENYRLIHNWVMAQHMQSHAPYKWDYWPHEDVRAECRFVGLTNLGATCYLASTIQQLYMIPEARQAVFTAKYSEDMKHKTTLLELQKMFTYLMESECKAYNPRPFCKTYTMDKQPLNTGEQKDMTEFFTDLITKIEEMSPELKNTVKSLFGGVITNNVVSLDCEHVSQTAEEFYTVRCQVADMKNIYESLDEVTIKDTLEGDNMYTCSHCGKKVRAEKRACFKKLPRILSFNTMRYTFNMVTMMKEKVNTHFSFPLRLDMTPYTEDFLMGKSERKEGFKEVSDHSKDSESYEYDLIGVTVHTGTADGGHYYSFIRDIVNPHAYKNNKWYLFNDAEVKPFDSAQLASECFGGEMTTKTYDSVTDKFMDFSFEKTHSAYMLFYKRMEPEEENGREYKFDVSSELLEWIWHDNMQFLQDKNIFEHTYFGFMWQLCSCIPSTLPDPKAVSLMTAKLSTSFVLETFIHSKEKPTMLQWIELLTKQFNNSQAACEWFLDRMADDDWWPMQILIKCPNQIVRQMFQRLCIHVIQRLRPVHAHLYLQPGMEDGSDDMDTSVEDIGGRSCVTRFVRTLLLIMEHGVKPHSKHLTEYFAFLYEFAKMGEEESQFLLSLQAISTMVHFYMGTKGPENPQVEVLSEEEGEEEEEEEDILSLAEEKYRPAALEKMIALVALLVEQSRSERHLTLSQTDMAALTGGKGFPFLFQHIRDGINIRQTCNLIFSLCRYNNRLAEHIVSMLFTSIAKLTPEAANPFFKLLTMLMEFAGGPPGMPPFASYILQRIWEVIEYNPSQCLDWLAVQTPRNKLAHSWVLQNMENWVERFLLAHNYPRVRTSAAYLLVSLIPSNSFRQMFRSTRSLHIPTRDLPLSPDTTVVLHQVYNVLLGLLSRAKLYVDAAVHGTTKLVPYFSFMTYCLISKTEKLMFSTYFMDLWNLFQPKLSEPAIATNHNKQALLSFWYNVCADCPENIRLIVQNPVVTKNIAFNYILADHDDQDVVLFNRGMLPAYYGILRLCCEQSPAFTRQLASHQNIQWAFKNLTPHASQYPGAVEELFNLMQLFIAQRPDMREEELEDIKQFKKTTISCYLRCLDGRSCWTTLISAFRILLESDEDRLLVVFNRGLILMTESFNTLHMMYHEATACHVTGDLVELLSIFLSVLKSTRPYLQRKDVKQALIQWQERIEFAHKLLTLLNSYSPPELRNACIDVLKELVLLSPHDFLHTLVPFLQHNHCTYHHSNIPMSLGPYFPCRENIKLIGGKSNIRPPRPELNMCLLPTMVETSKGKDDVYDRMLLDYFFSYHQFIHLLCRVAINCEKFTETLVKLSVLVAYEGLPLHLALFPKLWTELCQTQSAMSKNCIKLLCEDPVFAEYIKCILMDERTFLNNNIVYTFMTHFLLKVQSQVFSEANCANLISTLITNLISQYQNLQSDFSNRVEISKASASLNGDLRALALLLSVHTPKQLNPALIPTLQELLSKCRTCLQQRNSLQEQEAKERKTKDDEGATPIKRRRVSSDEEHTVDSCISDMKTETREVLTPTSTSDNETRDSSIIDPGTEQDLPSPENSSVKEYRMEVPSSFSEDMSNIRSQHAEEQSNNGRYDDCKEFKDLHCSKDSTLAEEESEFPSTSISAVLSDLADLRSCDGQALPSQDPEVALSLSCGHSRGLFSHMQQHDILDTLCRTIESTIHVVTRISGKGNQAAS

O=C(CCl)Nc1ccc(N2CCCC2=O)cc1
inactive: USP34 0.0377 | USP36 0.2 | USP38 0.147 | USP39 -0.106 | USP4 0.0532
